PubChem BioAssay
Active and inactive are the calls of the source. Unless noted, how the calls were made is not given here.

Columns and labels:
[1] = Plasmodium falciparum growth inhibition, primary screen, strain 3D7, DAPI fluorescence, 100 nL (AID 1184);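 further: parasites grown inside human red blood cells in medium with human serum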; conditions: P. falciparum 3D7 growth, 3 d, higher = more signal
[2] = biological target: Homeobox protein Hox-A13 (Mus musculus) (UniProt Q62424); assay: inhibitors of HoxA13-DNA binding, primary screen, biochemical, fluorescence polarization, labeled oligonucleotide (AID 1185); conditions: 15 min, higher = more signal, called active from +8 up or from −8 down
Homeobox protein Hox-A13 (Mus musculus), sequence (Q62424 whole entry, looked up): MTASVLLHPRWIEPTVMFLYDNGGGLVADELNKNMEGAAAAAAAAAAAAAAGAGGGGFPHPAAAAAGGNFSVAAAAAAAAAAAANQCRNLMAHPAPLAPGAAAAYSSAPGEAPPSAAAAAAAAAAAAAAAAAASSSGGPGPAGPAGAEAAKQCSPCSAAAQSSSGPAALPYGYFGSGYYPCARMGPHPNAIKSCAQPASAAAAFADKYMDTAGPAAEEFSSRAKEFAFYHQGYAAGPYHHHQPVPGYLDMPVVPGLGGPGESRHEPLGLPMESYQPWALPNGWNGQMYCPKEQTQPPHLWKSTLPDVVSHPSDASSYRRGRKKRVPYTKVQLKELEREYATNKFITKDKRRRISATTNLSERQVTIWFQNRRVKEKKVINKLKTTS

[3] = inhibitors of hydroxyurea-induced Chk1 phosphorylation, primary screen, imaging, HeLa, phospho-Chk1 antibody, percent positive cells (AID 1186); conditions: hydroxyurea-induced phospho-Chk1 immunofluorescence imaging, higher = more signal
[4] = inhibitors of hydroxyurea-induced Chk1 phosphorylation, primary screen, imaging, HeLa, phospho-Chk1 nuclear intensity (AID 1187); conditions: hydroxyurea-induced phospho-Chk1 immunofluorescence imaging, higher = more signal; further: test concentration not given here

COCCOC(=O)N1C(=O)[C@@]2(c3cc(C#CC4(O)CCCCCC4)ccc31)[C@H](C(=O)NC[C@H](O)c1ccccc1)[C@H]1C(=O)O[C@H](c3ccccc3)[C@H](c3ccccc3)N1[C@@H]2c1ccccc1OCCO
z-score [1]: -2.11
z-score [2]: -0.371 (inactive)
z-score [3]: 0.462 (inactive)
z-score [4]: 0.992 (inactive)

C=C(C(=O)CC[C@@H](OC(C)=O)c1ccccc1OCCO)C(C)C
z-score [1]: -1.59
z-score [2]: -1.92 (inactive)
z-score [3]: -0.345 (inactive)
z-score [4]: -0.171 (inactive)

CC(C)NC(=O)[C@@H]1c2ccccc2C(=O)N(Cc2cc(F)cc(C(F)(F)F)c2)[C@H]1c1ccc(CO)cc1
z-score [1]: -0.327
z-score [2]: -2.19 (inactive)
z-score [3]: -0.121 (inactive)
z-score [4]: 0.0894 (inactive)

Cc1ccc(S[C@]2(C(=O)NC3CC3)CC(=O)N(Cc3ccccc3C(F)(F)F)[C@@H]2c2ccc(CO)cc2I)cc1
z-score [1]: -0.215
z-score [2]: -1 (inactive)
z-score [3]: 0.104 (inactive)
z-score [4]: 0.576 (inactive)

C#CCN1C(C(=O)OCC)OC[C@H]1c1ccccc1 (stereo not given in full)
z-score [1]: -1.53
z-score [2]: 0.387 (inactive)
z-score [3]: -0.285 (inactive)
z-score [4]: 0.0032 (inactive)

COc1ccc(C#Cc2ccc3c(c2)[C@]2(C(=O)N3)[C@H](c3ccc(O)cc3)N3[C@H](c4ccccc4)[C@H](c4ccccc4)OC(=O)[C@H]3[C@@H]2C(N)=O)cc1
z-score [1]: -1.17
z-score [2]: -0.123 (inactive)
z-score [3]: 0.186 (inactive)
z-score [4]: 0.381 (inactive)

C=CCNC(=O)[C@@H]1[C@H]2C(=O)O[C@H](c3ccccc3)[C@H](c3ccccc3)N2[C@H](c2ccc(O)cc2)[C@@]12C(=O)N(C(=O)OCCOC)c1ccc(C#Cc3ccc(OC)cc3)cc12
z-score [1]: -1.08
z-score [2]: -0.182 (inactive)
z-score [3]: 0.148 (inactive)
z-score [4]: 0.446 (inactive)

C[N+](C)(C)CCCCNC(=O)[C@@H]1C[C@@H]2C(=O)NCC(=O)N2[C@@H]1c1cccc(OCCO)c1
z-score [1]: -0.664
z-score [2]: -1.4 (inactive)
z-score [3]: 0.469 (inactive)
z-score [4]: 1.31 (inactive)

C=CC[C@]1(C(=O)N(C)C)N=C(c2ccc(OCCCO)cc2)O[C@H]1c1ccccc1CN=[N+]=[N-]
z-score [1]: -2.49
z-score [2]: -4.33 (inactive)
z-score [3]: -0.0783 (inactive)
z-score [4]: 0.347 (inactive)

COCCCN1C(=O)[C@@]2(Cc3ccccc31)c1ccccc1C(=O)N(Cc1ccccc1Cl)[C@H]2c1ccc(CO)cc1
z-score [1]: -0.7
z-score [2]: -0.759 (inactive)
z-score [3]: -0.83 (inactive)
z-score [4]: -0.981 (inactive)

CC(C)C(=C=CC[C@@H](O)c1ccc(CO)o1)CCO
z-score [1]: -0.0113
z-score [2]: -3.45 (inactive)
z-score [3]: -0.969 (inactive)
z-score [4]: -0.763 (inactive)

COC(=O)C1=CC(c2ccc(CO)cc2)=CC(c2cccs2)N(C)C=C1C(=O)OC (stereo not given)
z-score [1]: -1.75
z-score [2]: -6.41 (inactive)
z-score [3]: -0.261 (inactive)
z-score [4]: -0.22 (inactive)

CCCCC(=C=CC[C@H](O)c1cccc(OCCO)c1)CCO
z-score [1]: -1.01
z-score [2]: -2.75 (inactive)
z-score [3]: -0.0801 (inactive)
z-score [4]: -0.401 (inactive)

NCCCCCCNC(=O)[C@@H]1C[C@@H]2C(=O)N[C@@H](Cc3ccccc3)C(=O)N2[C@@H]1c1ccc(O)cc1
z-score [1]: -0.18
z-score [2]: -1.74 (inactive)
z-score [3]: 1 (inactive)
z-score [4]: 0.982 (inactive)

C=C(COC)/C(=C/C[C@H](OC(C)=O)c1ccc(CO)o1)c1cnc2ccccc2c1
z-score [1]: -0.649
z-score [2]: -4.41 (inactive)
z-score [3]: -0.595 (inactive)
z-score [4]: -0.669 (inactive)

CC(C)CCC[C@@H](C)[C@H]1CC[C@@]2(C)C3=C(CC[C@]12C)[C@@]1(C)CC[C@H](OC(=O)CCl)C(C)(C)C1CC3 (stereo not given in full)
z-score [1]: -0.0992
z-score [2]: -0.128 (inactive)
z-score [3]: -0.199 (inactive)
z-score [4]: -0.281 (inactive)

CCCCCCC#C[Si](O[C@H](c1ccccc1)c1cn(Cc2ccccc2)nn1)(C(C)C)C(C)C
z-score [1]: -0.934
z-score [2]: 1.18 (inactive)
z-score [3]: -0.766 (inactive)
z-score [4]: -0.601 (inactive)

C=CC[C@@H](OC(=O)Nc1ccc(SC)cc1)c1ccc(OCCO)cc1
z-score [1]: 0.246
z-score [2]: -5.9 (inactive)
z-score [3]: -0.0622 (inactive)
z-score [4]: 0.593 (inactive)

CC(C)N1C(=O)c2ccccc2[C@@H](C(=O)NCc2ccccc2)[C@@H]1c1ccc(CO)cc1
z-score [1]: -0.3
z-score [2]: -0.468 (inactive)
z-score [3]: -0.67 (inactive)
z-score [4]: -0.869 (inactive)

NCCCCCNC(=O)[C@H]1C[C@H]2C(=O)NCC(=O)N2[C@H]1c1ccc(O)cc1
z-score [1]: -0.223
z-score [2]: -0.587 (inactive)
z-score [3]: 0.637 (inactive)
z-score [4]: 0.791 (inactive)

NC(=O)N1C(=O)C2C(C1=O)C1C=C(c3ccc(CO)cc3)C2C(C2CC2)N1Cc1cc2c(cc1Br)OCO2 (stereo not given)
z-score [1]: -2.14
z-score [2]: -3.21 (inactive)
z-score [3]: -0.136 (inactive)
z-score [4]: -0.279 (inactive)

CC(C)(C)OC(=O)CC[C@]1(C(=O)NCc2ccccc2)N=C(c2ccc(OCCCO)cc2)O[C@H]1c1ccccc1N=[N+]=[N-]
z-score [1]: -2.16
z-score [2]: -0.908 (inactive)
z-score [3]: -0.328 (inactive)
z-score [4]: 0.252 (inactive)

C=CCC(OC(C)=O)[C@@H]1[C@@H](N(Cc2ccc(-c3ccccc3)cc2)C(=O)c2ccc(-c3ccccc3)cc2)c2cc(OCCCO)ccc2N1C(=O)c1ccc(-c2ccccc2)cc1 (stereo not given in full)
z-score [1]: -0.883
z-score [2]: -0.513 (inactive)
z-score [3]: -0.293 (inactive)
z-score [4]: 0.122 (inactive)

CC(C)[C@@H](C(=O)O)n1cc(-c2ccccn2)nn1
z-score [1]: -0.461
z-score [2]: -1.37 (inactive)
z-score [3]: -0.0368 (inactive)
z-score [4]: -0.0613 (inactive)

C=C(COC)C(=O)CC[C@H](OC(=O)c1ccccc1-c1ccccc1C(=O)O)c1ccccc1OCCO
z-score [1]: -1.11
z-score [2]: -3.93 (inactive)
z-score [3]: 0.269 (inactive)
z-score [4]: -0.228 (inactive)

CCCC[C@@H](O)C1=C(C)C[C@H]2C(=O)N(C)C(=O)[C@H]2[C@H]1CO
z-score [1]: -1.46
z-score [2]: -3.63 (inactive)
z-score [3]: -0.425 (inactive)
z-score [4]: -0.185 (inactive)

O=C(N1CCCCC1)[C@@]1(Cc2ccccc2)N=C(c2ccc(OCCCO)cc2)O[C@H]1c1ccccc1
z-score [1]: -2.18
z-score [2]: -3.68 (inactive)
z-score [3]: -1.29 (inactive)
z-score [4]: -1.55 (inactive)

COc1ccc([Si](C)(C)[C@@H]2[C@@H](CC(=O)N3CCC[C@H]3CO)O[C@]3(C(=O)N(Cc4ccc(N5CCC5=O)cc4)c4ccccc43)[C@H]2C)cc1
z-score [1]: -0.0482
z-score [2]: -2.83 (inactive)
z-score [3]: -0.245 (inactive)
z-score [4]: 0.476 (inactive)

C=CCNC(=O)[C@@H]1[C@H]2C(=O)O[C@H](c3ccccc3)[C@H](c3ccccc3)N2[C@H](c2ccc(O)cc2)[C@@]12C(=O)Nc1ccc(C#Cc3ccc(OC)cc3)cc12
z-score [1]: -0.107
z-score [2]: 0.296 (inactive)
z-score [3]: -0.357 (inactive)
z-score [4]: -0.426 (inactive)

O=C1O[C@@H](c2ccccc2)[C@@H](c2ccccc2)N2[C@@H](c3ccc(OCCO)cc3)[C@]3(C(=O)Nc4ccc(C#CC5(O)CCCCCC5)cc43)[C@@H](C(=O)NC[C@H](O)c3ccccc3)[C@H]12
z-score [1]: -2.21
z-score [2]: -1.22 (inactive)
z-score [3]: 0.0477 (inactive)
z-score [4]: 0.343 (inactive)

CC(=O)OC(C/C=C\B1OC(C)(C)C(C)(C)O1)c1ccccc1 (stereo not given)
z-score [1]: -1.41
z-score [2]: -1.28 (inactive)
z-score [3]: -0.873 (inactive)
z-score [4]: -1.16 (inactive)

C#CCOc1ccc(C[C@H]2C(=O)O[C@H](Cc3ccccc3)[C@H](/C=C/C3CC3)N2CC#C)cc1
z-score [1]: -1.13
z-score [2]: -0.167 (inactive)
z-score [3]: -0.54 (inactive)
z-score [4]: -0.582 (inactive)

CCN(CC)c1ccc(N2CC=CC34O[C@@H]5C=CCOC(=O)[C@@H]5[C@H]3C(=O)N(C(CO)C(C)C)[C@@H]4C2=O)cc1 (stereo not given in full)
z-score [1]: -0.45
z-score [2]: -3.03 (inactive)
z-score [3]: -0.623 (inactive)
z-score [4]: 0.286 (inactive)

C=CCNC(=O)[C@H]1[C@@H]2C(=O)O[C@@H](c3ccccc3)[C@@H](c3ccccc3)N2[C@@H](c2ccc(OCCO)cc2)[C@]12C(=O)Nc1ccc(C#CCCO)cc12
z-score [1]: -0.739
z-score [2]: -3.71 (inactive)
z-score [3]: -0.229 (inactive)
z-score [4]: -0.205 (inactive)

O=C(NC1CC1)[C@@H]1c2ccccc2C(=O)N(Cc2ccccc2C(F)(F)F)[C@H]1c1ccc(CO)cc1
z-score [1]: -0.358
z-score [2]: -1.7 (inactive)
z-score [3]: -0.14 (inactive)
z-score [4]: 0.177 (inactive)

O=C(NO)[C@]1(Cc2ccccc2)N=C(c2ccc(OCCCO)cc2)O[C@@H]1c1ccccc1
z-score [1]: -1.26
z-score [2]: -5.15 (inactive)
z-score [3]: -0.593 (inactive)
z-score [4]: -0.0319 (inactive)

COc1ccc([Si](C)(C)[C@H]2[C@H](CC(=O)N(CCO)Cc3ccccc3)O[C@@]3(C(=O)N(Cc4ccc(N5CCOC5=O)cc4)c4ccccc43)[C@@H]2C)cc1
z-score [1]: -1.04
z-score [2]: -1.48 (inactive)
z-score [3]: -0.0614 (inactive)
z-score [4]: 0.0752 (inactive)

COc1ccc(CCNC(=O)[C@@]2(Sc3ccc(C)cc3)CC(=O)N(Cc3ccccc3)[C@@H]2c2ccc(CO)cc2I)cc1
z-score [1]: -1.01
z-score [2]: -1.1 (inactive)
z-score [3]: 0.0564 (inactive)
z-score [4]: 0.672 (inactive)

COc1ccc([Si](C)(C)[C@@H]2[C@@H](CCn3cc([C@H](O)c4ccccc4)nn3)O[C@]3(C(=O)N(C)c4c(Br)cc(C)cc43)[C@H]2C)cc1
z-score [1]: -1.22
z-score [2]: -3.19 (inactive)
z-score [3]: -0.973 (inactive)
z-score [4]: -0.208 (inactive)

CC1CC/C=C\[C@H]2OC34C=CCN(C(C)C)C(=O)[C@H]3N(C(CO)C(C)C)C(=O)[C@@H]4C2C(=O)O1 (stereo not given in full)
z-score [1]: 0.639
z-score [2]: -4.54 (inactive)
z-score [3]: -0.686 (inactive)
z-score [4]: -0.549 (inactive)
